D1 potentiator: Potentiators of Human D1 Dopamine Receptor: qHTS. D(1A) dopamine receptor (Homo sapiens), P21728. HEK293 TREx D1 cells, calcium flux, dopamine EC20 potentiation. potentiation, % at 10 µM. actives 0.036% (n = 360,000). AID 504651, 2011; in the data active = potentiation above about 30%; note: 0% is about no effect
Target sequence (P21728 whole entry, looked up): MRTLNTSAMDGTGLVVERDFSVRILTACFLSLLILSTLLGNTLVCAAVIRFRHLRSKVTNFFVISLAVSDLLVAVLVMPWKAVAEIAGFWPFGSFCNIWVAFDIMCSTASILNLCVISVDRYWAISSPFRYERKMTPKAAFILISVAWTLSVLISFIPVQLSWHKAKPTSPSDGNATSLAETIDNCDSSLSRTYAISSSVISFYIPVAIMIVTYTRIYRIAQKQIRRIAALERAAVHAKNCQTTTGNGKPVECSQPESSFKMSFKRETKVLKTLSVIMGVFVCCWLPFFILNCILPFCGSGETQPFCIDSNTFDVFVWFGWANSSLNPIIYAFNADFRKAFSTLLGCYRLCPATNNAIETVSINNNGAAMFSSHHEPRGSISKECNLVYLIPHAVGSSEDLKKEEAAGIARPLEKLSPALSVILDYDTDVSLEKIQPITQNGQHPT
D1 ag: Allosteric Agonists of the Human D1 Dopamine Receptor: qHTS; AID 504660, 2011; activation, % at 2 µM; D(1A) dopamine receptor (Homo sapiens), P21728; actives 1% (n = 360,000); HEK293 T-REx D1 cells, calcium flux, agonist mode; note: 0% is about no effect
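Inducible HEK293 T-REx D1 cells, force-coupled to calcium signalling, were plated at 4000 cells/well with tetracycline and held overnight at 30 C. After no-wash calcium dye loading, compound-evoked calcium rise over 180 s flagged agonists.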
D1 antagonist: Antagonist of Human D 1 Dopamine Receptor: qHTS; D(1A) dopamine receptor (Homo sapiens), P21728; activity change, negative = inhibition, % at 10 µM; HEK293 TREx D1 cells, calcium flux, dopamine EC80; stronger effect = lower value; AID 504652, 2011; actives 3.2% (n = 360,000); in the data active = activity change below about -30%; note: % is set by controls: 0 for no effect and ±100 for the full control effect
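Antagonism measured as reduced calcium response to an EC80 dopamine addition following 180 s compound pre-read; cells were inducible HEK293 Trex D1 plated overnight at 30 C, read kinetically at 1 cycle/sec.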
TRHR ag: qHTS for Small Molecule Agonists and Allosteric Enhancers of Human TRH Receptor: Primary Screen for Agonists; activation, % at 2 µM; TRHR cells, calcium flux fluo-8, FDSS agonist mode; actives 0.18% (n = 360,000); Thyrotropin-releasing hormone receptor (Homo sapiens), P34981; note: 0% is about no effect
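Agonist-mode FDSS calcium read (Ex 480/Em 530, 1 s cycles) in 1536-well TRHR cells with fluo-8 dye, after 10-cycle baseline and 23 nL compound addition; TRH at EC20 (10 nM final) added afterwards for the enhancer phase.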
TRHR PAM: qHTS for Small Molecule Agonists and Allosteric Enhancers of Human TRH Receptor: Primary Screen for Enhancers; Thyrotropin-releasing hormone receptor (Homo sapiens), P34981; TRHR cells, fluo-8 calcium fluorescence, EC20 TRH enhancement; enhancement, % at 2 µM; actives 0.66% (n = 360,000); AID 493056, 2011; in the data active = enhancement above about 30%; note: 0% is about no effect
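TRHR-expressing cells loaded with fluo-8 calcium dye were read kinetically (ex 480/em 530) during compound addition, then stimulated with an EC20 of TRH (10 nM final). Enhancement of the Gq-mediated intracellular calcium response was scored.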
The depositor's hits bear a star; · = not tested or not shown. In the library only some 4.7% were active in any assay of this set; here they are far more common. Cut-off read from the data, not from the text of the source, unless noted: active = activation above about 30%; inactive = the rest.

SMILES	D1 potentiator	D1 ag	D1 antagonist	TRHR ag	TRHR PAM
COc1cc(OC)c2c(C)c(Cl)c(=O)oc2c1	-10	-1	-36*	0	-3
Cc1ccc(NC(=O)CN2C(=O)CC(c3ccco3)Sc3ccccc32)cc1Cl (stereo not drawn)	-5	3	4	0	-3
CCOc1cc(C(=O)Nc2cccc3cccnc23)cc(OCC)c1OCC	-4	12	12	0	-6
CCOc1ccccc1CNC(=O)c1cnc2sc(N3CCCCCC3)nn2c1=O	-4	0	4	0	0
COc1ccc(SCC(=O)c2cc(C)c(OC(=S)N(C)C)c(C)c2)cc1	-3	4	-35*	0	-4
COc1ccc(NC(=O)c2sc3nc4c(c(-c5ccc(OC)cc5)c3c2N)C(=O)CC(C)(C)C4)cc1	-4	12	-36*	0	3
COc1ccc(NC(=O)CCc2nc3c(C)nn(-c4ccc(C)cc4)c3n(C)c2=O)c(OC)c1	2	0	-10	-1	-4
COc1ccc([C@]23Cc4cc(OC)c(OC)cc4C(O2)c2c(cc(C)n(Cc4ccccc4)c2=O)O3)cc1	0	2	0	0	5
O=C(NCCCN1CCOCC1)c1ccc(CSc2ccc(Cl)cc2)cc1	-14	24	-35*	0	-2
Cc1ccccc1OCC(O)Cn1c(=N)n(CCN2CCCCC2)c2ccccc21 (stereo not drawn)	-5	22	6	1	15
CC(C)c1ccc(NC(=O)C(Cc2ccccc2)NS(=O)(=O)c2ccc3c(c2)oc(=O)n3C)cc1 (stereo not drawn)	-7	5	-37*	1	-4
O=C(CNCCO)N1N=C(c2cccs2)CC1c1cccs1 (stereo not drawn)	5	3	-5	0	-1
CCCc1nc(SC)[nH]c(=O)c1C	-1	1	-3	0	34*
CSC1=C(C#N)C(c2ccccc2Cl)C(C(=O)c2cccs2)C(O)(C(F)(F)F)N1 (stereo not drawn)	-8	1	-31*	0	0
CCOC(=O)C(CC)n1nc(C)c2c(C)n(-c3ccc(C)cc3)nc2c1=O (stereo not drawn)	-4	5	-48*	-2	0
O=C(O)C1=C[C@@H](c2coc3ccccc3c2=O)C[C@@H](OCc2ccc(CO)cc2)O1	0	-5	-22	0	-5
COCC(=O)N1CCN(c2ccc([N+](=O)[O-])cc2)CC1	-11	4	-32*	0	4
COc1ccc(-c2csc(/C(C#N)=C\c3ccc(OC)c([N+](=O)[O-])c3)n2)cc1	-2	2	1	1	3
COCCCOc1ccnc(CS(=O)c2nc3ccccc3[nH]2)c1C (stereo not drawn)	1	2	-4	0	-8
CCCCCc1cc(=O)oc2c(C(CCN3CCN(c4ccccc4)CC3)c3ccc(N(C)C)cc3)c(OC)cc(OC)c12 (stereo not drawn)	-5	3	-27	0	0
Cc1n[nH]c(C)c1CCCCOc1ccccc1	-8	15	-32*	0	-7
Cc1nn(-c2nc3ccccc3s2)c(C)c1Oc1ccccc1O	-9	25	-60*	-1	-17
COc1cccc(OC)c1CN1CCCC(C(=O)c2ccccc2SC)C1 (stereo not drawn)	-5	18	-57*	0	-2
Cc1ccc(CC(=O)Nc2ncc([N+](=O)[O-])s2)cc1	-7	12	-39*	1	-10
O=C(CSc1ccccn1)Nc1cccc(S(=O)(=O)N2CCCC2)c1	·	15	-4	0	2
SMILES	D1 potentiator	D1 ag	D1 antagonist	TRHR ag	TRHR PAM
CC1=NOC(=O)/C1=C\c1ccc(-c2cccc(Cl)c2)o1	-4	1	-51*	2	-14
CC(Cc1cccs1)NC(=O)Nc1ccc([N+](=O)[O-])cc1 (stereo not drawn)	-4	24	-35*	0	0
CC(C)Cc1ccc(C(C)C(=O)Nc2ccc(O)cc2)cc1 (stereo not drawn)	5	83*	-68*	14	-11
COc1cccc2c1C(=O)c1c(O)c3c(c(O)c1C2=O)C[C@@](O)(C(C)=O)C[C@@H]3O[C@H]1C[C@H](N)[C@H](O)[C@H](C)O1	-3	44*	12	20	-2
CCN(CC)C(=O)CC(c1cc(OC)c(OC)c(OC)c1)c1c(OC)cc(OC)c2c(-c3ccccc3)cc(=O)oc12 (stereo not drawn)	-9	2	-100*	0	3
Cc1ccc(NC(=S)NCc2cccs2)cc1	0	0	-12	0	1
CCOC(=O)Cn1c(=N)n(CCOc2ccc(Br)cc2)c2ccccc21	-2	51*	-22	3	2
COc1ccc(-c2noc(N3CCC(C(=O)NC(C)c4ccccc4)CC3)n2)cc1 (stereo not drawn)	-15	2	-35*	0	26
Cc1cc(Cl)ccc1NC(=S)NCCc1ccc(Cl)cc1	0	14	-25	1	-4
CC1CCN(c2ccc(-c3nc(C(C)C)no3)cc2[N+](=O)[O-])CC1	-1	3	-1	1	2
CC(=O)c1c(C)n(C)c2ccc(OC(=O)c3ccc([N+](=O)[O-])cc3)cc12	1	6	-1	0	40*
CC1=C(c2ccc(C)c(C)c2)S(=O)(=O)N=C1N1CCC(C(=O)NC(C)Cc2ccco2)CC1 (stereo not drawn)	-2	0	-32*	0	23
N#Cc1ccccc1S(=O)(=O)N1CCN(C(=O)[C@H](Cc2ccccc2)NC(=O)c2ccco2)CC1	-10	0	-34*	1	2
Cc1ccc(-c2nnc(Nc3ccc(O)cc3)c3ccccc23)cc1S(=O)(=O)N1CCN(C)CC1	-1	0	1	0	8
c1ccc(-c2ccnc3ncnn23)nc1	2	2	-4	1	8
CCn1c2c(c(=O)n3ncc(C(=O)N4CCN(c5ccc(Cl)cc5)CC4)c13)CN(Cc1ccc(OC)cc1)CC2	-3	10	-46*	0	1
Cc1cc2nc3c(=O)n(C4CCCCC4)c(=O)[nH]c3nc2cc1N	-8	213*	-24	119*	16
COc1ccc(S(=O)(=O)Nc2cc(Cl)ccc2-n2cncn2)cc1	-1	0	-62*	1	6
CCn1c(Cc2ccccc2)nnc1SCC(=O)NC1CC1	1	0	-32*	0	9
Cc1nc(-n2nc(C)c(Cc3ccc4c(c3)OCO4)c2C)sc1C(=O)Nc1cccc(Cl)c1	2	8	-5	-1	3
CCN(Cc1ccccc1)Cc1c(O)ccc2c(=O)c(-c3ccc(Cl)cc3)c(C(F)(F)F)oc12	-2	-1	-2	0	26
C/C(=N\Nc1cc(-c2ccccc2)nc(-c2ccccc2)n1)c1ccc(O)c(C)c1	-13	2	0	0	1
Cn1ncc2c(=O)n(CC(=O)NC34CC5CC(CC(C5)C3)C4)cnc21	3	2	-34*	1	-1
COCCN(C(=O)CSCC(=O)Nc1ccc(C)cc1)c1c(N)n(CC(C)C)c(=O)[nH]c1=O	·	2	-2	0	-3
CC(C)CN(c1ccccc1)S(=O)(=O)c1nnc(NC(=O)C2CCCCC2)s1	-2	24	-1	0	-6

High-throughput results deposited in PubChem by National Center for Advancing Translational Sciences (NCATS).
